HCMV antiviral – human cytomegalovirus inhibition; HFF cells, HCMV-luciferase reporter, 72 h; active compounds read low; activity change, negative = inhibition, % at 57.5 µM; 410,000 compounds, 4.5% hits; in the data active means activity change below about -60%; inconclusive means no clear call, values can overlap the other calls; inactive means above about -39%
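After 16 h attachment at 37C, HFF cells received test compound and HCMV-luciferase (1 PFU/cell); reporter luminescence read 72 h later, data normalized against buffer-only and known inhibitor Salinomycin.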
MARV entry inh – Marburg virus entry inhibition; Marburg virus pseudotyped entry inhibition, cell reporter; Potency, µM (titrated, usually from 37.8 µM), hits mostly inhibitors; 300,000 compounds, 1.8% hits; calls by dose curve; tested in HEK293 cells
Pf growth 96h – inhibits malaria parasite growth, 96 h; AID 504834; 320,000 compounds, 6.9% hits; P. falciparum luciferase reporter growth, 96 h; Potency, µM (series often up to 28.7 µM), actives largely listed as inhibitors
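Two-generation exposure (96 h) targets delayed-death phenotype. Reporter parasites carrying integrated firefly luciferase, in red cells at 2% hematocrit and 0.05% parasitemia final, kept at 37 C, 5% CO2; luminescence loss indicates inhibition.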
Lassa entry inh – Lassa virus entry inhibition. Potency, µM (highest dose often 37.9 µM), most hits filed as inhibitors. Lassa virus pseudotype entry inhibition, cell reporter. AID 540256. 300,000 compounds, 1.2% hits; calls by dose curve; tested in HEK293 cells; further: nearly all actives have a fitted effect of over 50% in size
Pf growth 48h – inhibits P. falciparum growth in the first generation, 48 h | 310,000 compounds, 5.9% hits | P. falciparum luciferase growth in erythrocytes, 48 h | Potency, µM (highest dose often 28.7 µM), hits mostly inhibitors
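In quantitative HTS format, infected erythrocytes bearing luciferase-reporter parasites were treated for a single generation at 37 C. Luminescence after adding detection reagent served as the growth measure.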
HCV inhibitor – inhibitors of hepatitis C virus infection. Huh7.5.1 HCVcc-Cre infection, luciferase reporter, 44 h. 340,000 compounds, 3.4% hits. Potency, µM (titrated, usually from 41.8 µM), actives largely listed as inhibitors
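A cell-based infection assay in which seeded cells (1,000 per well) receive test compound after 4 h, are inoculated with HCVcc-Cre at approximately 0.5 moi, and are incubated 44 h before luminescence detection.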
A number is an active result; . = inactive; ? = inconclusive; / = no result given; ! = repeats disagree. Shown are actives, neighbours in structure and some others; about 14% of the full set was active somewhere. Unless noted, the call rests on the fitted dose curve; in most records, active means well fitted inhibition curve with a large enough effect; inconclusive means small, poorly fitted or top-dose-only effect, or another doubt; inactive means no such curve, though single readings can be large or run the other way.

SMILES | HCMV antiviral | MARV entry inh | Pf growth 96h | Lassa entry inh | Pf growth 48h | HCV inhibitor
COc1c(C(N)=O)cc(-c2ccc(Cl)cc2)cc1-c1ccc(S(N)(=O)=O)cc1 | / | / | / | 25µM | / | /
CCCCc1n[nH]c2c1C(=O)CC(C)(C)C2 | -85 | . | . | . | . | .
CC(C)(C)OC(=O)NCCc1onc(-c2cccc([N+](=O)[O-])c2)c1C(=O)O | . | / | / | / | / | /
COc1ccc(O)c(/C=N/NC(=O)c2ccc(OCc3cccc(Br)c3)cc2)c1 | -97 | ? | . | ? | 1.7µM | 2.8µM
CCc1ccc(NC(=O)CC2C(=O)N(c3ccc(Cl)cc3)C(=O)N2Cc2ccco2)cc1 (configuration not stated) | . | / | / | . | / | /
CCSc1nc2ccc(OC)cc2cc1C#N | . | ? | . | . | . | 10µM
COCCNC(=O)c1ccc2c(=O)n(CCc3ccccc3)c(SCC(=O)CC(=O)OC)nc2c1 | . | / | / | . | / | /
CCc1ccc(S(=O)(=O)NCc2nc3cccnc3n2Cc2cccc(OC)c2)cc1 | . | / | / | . | / | /
Cc1ccc(O)c(C(=O)CC(=O)c2ccccc2Cl)c1 | . | ? | . | ? | 15µM | 5µM
Cc1ccc(C)c(CN2C(=O)c3ccccc3S(=O)c3ccc(C(=O)NCCc4ccc(Cl)cc4)cc32)c1 (configuration not stated) | . | ? | / | ? | / | /
CC(=O)/C(=N\Nc1ccccc1Cl)Sc1nnc(-c2ccccc2)n1-c1ccccc1 | -61 | . | ? | . | ? | ?
Cc1ccc(Nc2nc(Nc3ccc(C)c(C)c3)nc(N3CCOCC3)n2)cc1C | . | ? | / | ? | / | /
Cc1ccc(S(=O)(=O)N2CCN(C(=O)c3ccco3)CC2)cc1 | . | . | . | . | . | .
COC(=O)c1ccccc1NC(=O)C1=C(C)C(=O)OC12CCC(C)CC2 (configuration not stated) | . | . | / | . | / | /
COc1ncnc2c1ncn2CCCN(C)Cc1ccco1 | . | / | / | / | / | /
Cc1cccc(C)c1Nc1c(-c2ccccc2F)nc2ccccn12 | . | / | / | / | / | /
CCc1ccc(NC(=O)C2CCN(S(=O)(=O)c3ccc4c(c3)CC(C)N4C(C)=O)CC2)cc1 (configuration not stated) | -93 | / | ? | / | ? | 2.8µM
CNC1C(O)C(OC2C(N)CC(N)C(OC3OC(CN)=CCC3N)C2O)OCC1(C)O (configuration not stated) | / | / | . | / | . | /
COc1ccc(N(Cc2ccccc2)S(=O)(=O)c2cccc(C(=O)Nc3ccccn3)c2)cc1 | ? | ? | ? | 13µM | ? | ?
COc1cc2[nH]c(=O)n(CCC(=O)N3CCc4ccccc4C3)c(=O)c2cc1OC | . | . | . | . | / | .
COc1ccc(C)cc1NC(=O)c1cnc2ccc(C)cn2c1=O | . | . | / | / | / | /
CC1Sc2ccc(S(=O)(=O)N3CCC(C(=O)NCc4ccccc4)CC3)cc2NC1=O (configuration not stated) | . | . | 1µM | . | ? | ?
COc1ccccc1CN1CCC(CNS(=O)(=O)c2cc(-c3cc(C)no3)ccc2C)CC1 | ? | / | . | / | 4.7µM | ?
CSc1ncccc1C(=O)Nc1ccc(OC(F)(F)F)cc1 | . | . | . | . | . | .
Cc1cccc(NC(=O)COC(=O)CCCC2=NS(=O)(=O)c3ccccc3N2)c1 | -104! | . | . | ? | . | .
SMILES | HCMV antiviral | MARV entry inh | Pf growth 96h | Lassa entry inh | Pf growth 48h | HCV inhibitor
Cc1ccccc1OCC(=O)Nc1ccc(S(=O)(=O)N2CCCC2)cc1 | ? | . | ? | ? | ? | ?
COc1ccccc1Nc1nc(-c2ccccc2F)nc2ccccc12 | . | / | / | . | / | /
Cc1cccn2c(=O)c3cc(C(=O)NCCN4CCOCC4)c(=N)n(Cc4ccc(F)cc4)c3nc12 | -100 | ? | 3.7µM | 5.6µM | ? | ?
O=C(CNC(=O)c1cccs1)c1ccc(F)cc1 | -75 | ? | . | . | . | .
CCn1c(SCC(=O)Nc2cc3oc4ccccc4c3cc2OC)nnc1-c1cccs1 | . | ? | / | ? | ? | 10µM
O=C(CNc1cccc([N+](=O)[O-])c1)N1CCN(S(=O)(=O)c2ccc(Cl)cc2)CC1 | . | . | ? | . | ? | .
COc1ccc(Nc2nc(N3CCCC3)nc3ccccc23)c(OC)c1 | ? | ? | / | 16.4µM | 6.57µM | 3.16µM
CCOc1cc(N2CCCC2)ccc1[N+](=O)[O-] | . | . | 6.6µM | . | . | ?
COc1cc2[nH]c(=O)n(CCC(=O)N3CCN(c4cc(Cl)ccc4C)CC3)c(=O)c2cc1OC | -64 | ? | . | . | 12µM | ?
N#Cc1ccc(Oc2nc(C#N)cc(-c3ccccc3)n2)cc1 | ? | . | ? | . | . | .
CCC[C@H](N[C@@H](CCC)[C@H](O)c1ccccc1)[C@H](O)c1ccccc1 | ? | 8.91µM | / | . | / | .

Screening data as filed in PubChem.
